Screening results (PubChem BioAssay)
PABP1 MLLE inh = inhibitors of PABP1 MLLE–PAM2 peptide binding, primary screen, biochemical, fluorescence polarization, FITC-PAM2, GST-MLLE; Polyadenylate-binding protein 1 (Homo sapiens), P11940; inhibition, % at 20 µM; hit rate 0.36% among 360,000; in the data active = inhibition above about 35%, passing the limit was not always enough;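 note: plate controls were DMSO wells with GST-MLLE for no effect and wells lacking GST-MLLE protein for full effect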
PHOSPHO1 block = PubChem AID 1565; Phosphoethanolamine/phosphocholine phosphatase (Homo sapiens), Q8TCT1; recombinant PHOSPHO1, absorbance phosphatase assay; inhibition, % at 13.3 µM; hit rate 1.1% among 290,000; in the data active = inhibition above about 60%
eIF4H FP inh = human eIF4H binding inhibitors, primary screen, translation initiation inhibitor project, biochemical, uHTS, fluorescence polarization. Eukaryotic translation initiation factor 4H (Homo sapiens), Q15056. eIF4H fluorescence polarization binding assay. inhibition, % at 35 µM. hit rate 0.94% among 290,000;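 note: calls also rest on retests at 20 µM and on dose response follow-up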
HMGR II inh = inhibitors of E. faecalis class II HMGR, primary screen, biochemical, Enterococcus faecalis | inhibition, % at 10 µM | HMG-CoA reductase (Enterococcus faecalis, mvaE) | hit rate 0.41% among 190,000 | purified E. faecalis HMGR, NADPH absorbance 340 nm kinetic | AID 1066, 2008;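 active = inhibition above a set limit, the median over all tested compounds plus 3 SD, cut at about 9.5% in these data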;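 note: enzyme runs in reverse so mevalonate oxidation gives rising NADPH absorbance; 0% = complete reaction with DMSO and 100% = background rate lacking mevalonate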
PABP FP inh = PABP poly(A) RNA binding inhibitors, primary screen, biochemical, fluorescence polarization, uHTS; Polyadenylate-binding protein 1 (Homo sapiens), P11940; hit rate 1% among 290,000; calls only at 35 µM;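 note: calls also rest on retests at 20 µM and on dose response follow-up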
Active calls of the source: *; i = inactive; . = no result given; + = active, no number. The list is not random: actives were taken first. Their share in the collection is about 2.4%. Unless noted, the rule behind the calls is not given here.

SMILES | PABP1 MLLE inh | PHOSPHO1 block | eIF4H FP inh | HMGR II inh | PABP FP inh
CCOC(=O)c1sc(N)c(C#N)c1COC(=O)CNC(=O)c1ccccc1 | -104 | -19 | 133 | 1 | +
COc1ccc(-n2cccc2/C=C2/NC(=O)N(c3cccc(Cl)c3)C2=O)cc1 | -145 | -28 | -1 | -6 | i
Brc1ccc(CSc2nnc3ccccn23)cc1 | -130 | 48 | 0 | 15* | i
COc1ccc(C2CC(=O)N3CN(Cc4ccco4)CSC3=C2C#N)cc1 (configuration not stated) | -4 | 58 | -2 | 0 | i
O=C(Nc1cccs1)Nc1c(F)cc(F)cc1Br | 23 | -60 | 4 | -7 | i
C=CCN(c1cccc(C(F)(F)F)c1)S(=O)(=O)c1cccc(C(=O)OCC(=O)Nc2ccccc2)c1 | -2 | -8 | -8 | -4 | i
CC(=O)NCc1nnc2c3ccccc3c(-c3ccccc3)nn12 | 6 | 61* | 0 | -5 | i
Cc1cccc(-c2nnc(SCC(=O)NCc3ccc4c(c3)OCO4)n2C)c1 | -9 | 72* | -15 | -6 | i
CCn1c(Cc2ccccc2)nnc1SCC(=O)Nc1nc2ccccc2s1 | -10 | 4 | -8 | 4 | i
CNc1nc(-c2c[nH]c3ccccc23)cs1 | -92 | 100* | 5 | -3 | i
CC(C)Cc1nnc(NC(=O)CCS(=O)(=O)c2ccc(Cl)cc2)s1 | 21 | 24 | -8 | . | i
O=C(NNC(=O)C1CC(c2cccnc2)=NO1)Nc1ccccc1F (configuration not stated) | 3 | 65* | 8 | -6 | i
CC(C)N1CCCC(C)(C(=O)Nc2cccc(Oc3ccccc3)c2)C1 (configuration not stated) | 4 | . | . | . | .
CCCCn1c(N)c(N(CCOC)C(=O)COC(=O)c2cc(CCC)c(C)s2)c(=O)[nH]c1=O | -49 | . | . | . | .
Cc1cccc(N2CCN(C(=O)N3CCCCC3)CC2)c1C | 4 | 36 | -7 | 4 | i
CCCn1c(C)nc2c(c1=O)c1nc3ccccc3nc1n2CCC1=CCCCC1 | 31 | 69* | 26 | 2 | i
CCCN(C(=O)COC(=O)c1[nH]c(C)c(C(=O)OC)c1C)c1c(N)n(Cc2ccccc2)c(=O)[nH]c1=O | -32 | . | . | . | .
N#Cc1c(-c2cccnc2)cc(-c2ccccc2)nc1N | -9 | 12 | 1 | . | i
O=C(COC(=O)c1ccc(Cl)nc1)NNC(=O)c1ccc(Br)cc1 | -8 | . | . | . | .
O=C(Oc1ccc[nH]c1=O)c1cc([N+](=O)[O-])cc([N+](=O)[O-])c1 | -5 | 34 | 50 | . | +
Cc1ccc(CN(C)C(=O)C2CCC(=O)N(CCc3ccccc3)C2)o1 (configuration not stated) | 9 | 3 | -7 | . | i
CCOC(=O)C(C)Oc1cccc2c(=O)n(CC(=O)NCc3ccc(F)cc3)ccc12 (configuration not stated) | 6 | 22 | 0 | . | i
Cc1cc(C)n2nc(C(=O)Nc3ccc4c(c3)CCC4)nc2n1 | -16 | 1 | 2.1* | 1 | i
CCn1c(CC(=O)Nc2ccc(C)cc2)nnc1SCC(=O)N1CCOCC1 | 0 | 63* | -2 | . | i
CC(C(=O)O)N1C(=O)/C(=C/c2cccn2C)SC1=S (configuration not stated) | -135 | 0 | 93 | -3 | +
SMILES | PABP1 MLLE inh | PHOSPHO1 block | eIF4H FP inh | HMGR II inh | PABP FP inh
CCN1C(=O)[C@H]2[C@@H](c3ccc(Cl)cc3)N3C(=O)CN(CC4CC4)C(=O)[C@@]3(Cc3ccccc3)[C@H]2C1=O | 8 | 4 | -4 | . | i
O=C1c2cccc3cc([N+](=O)[O-])cc(c23)C(=O)N1/N=C/c1ccc(O)cc1O | 2 | -1 | 91* | . | +
Cc1ccc(OCC(=O)Nc2ccc(N(C)C)cc2)cc1 | 1 | 81* | -6 | -4 | i
O=C1c2ccccc2C(=O)N1CCN1CCCCC1 | 1 | -36 | -3 | 19* | i
O=c1nc(/C=C/c2cccn2-c2ccc([N+](=O)[O-])cc2)cc(C(F)(F)F)[nH]1 | -75 | -15 | 60* | -4 | +
Cc1cc(=S)[nH]c2c(C)cccc12 | 30 | 98* | -7 | 0 | i
CC(=O)Nc1ccc(S(=O)(=O)N2CCCN(c3nc(C)cc(C)c3C#N)CC2)cc1 | -2 | 19 | -1 | . | i
N#Cc1ccccc1OCc1cccc(S(=O)(=O)N2CCOCC2)c1 | -2 | . | . | . | .
Nc1ccc(O)c2c1C(=O)c1ccccc1C2=O | 87* | 22 | 123 | -10 | i
